Data: PubChem BioAssay (NCATS)
Inconclusive results are not listed. Unmarked numbers belong to inactive results. Active and inactive are the calls of the source. Calls follow the shape of the dose curve; as a rule, active = well fitted curve in the direction sought with a large enough effect; inconclusive = small, poorly fitted or top-dose-only effect, or another doubt; inactive = no such curve, though single readings can be large; an effect the other way counts as inactive or inconclusive.

Experiment: Cytometric Cell-Based qHTS for Inhibitors of the mTORC1 Signaling Pathway in MEF (Tsc2-/-, p53-/-) Cells (AID 2660);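 also: Tsc2 and p53 null MEFs carrying empty vector with compound for 24 h; percent of cells above a phospho-rpS6 to PI ratio cutoff in each well; plate controls were DMSO for no effect and rapamycin for full effect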
Details: mTORC1 pathway cytometry; series mostly up to 38.3 µM; activity change, negative = inhibition: at the top concentration
Method in brief: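 Immunofluorescence qHTS of rpS6 Ser235/236 phosphorylation: MEFs (Tsc2-/-, p53-/-) treated 24 h, 37 C, in DMEM + 10% FBS. Alexa-488 signal normalized to PI count, referenced to rapamycin (7.5 nM) and DMSO; PI cell number recorded for viability.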

Row | Compound | activity change, negative = inhibition [%]
1 | Cn1c(=O)c2[nH]cnc2n(C)c1=O | 6.18
2 | NCCc1cnc[nH]1 | -1.83
3 | COc1cc2nc(N3CCN(C(=O)C4COc5ccccc5O4)CC3)nc(N)c2cc1OC (stereo not given) | 0.765
4 | CN(C)CCOC(c1ccccc1)c1ccccc1 | 5.38
5 | NC12CC3CC(CC(C3)C1)C2 | 2.56
6 | Cn1cnc2c1c(=O)[nH]c(=O)n2C | 7.3

Experiment: High Content Imaging Cell-Based qHTS for Inhibitors of the mTORC1 Signaling Pathway in MEF (Tsc2-/-, p53-/-) Cells (AID 2666);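 also: percent of cells scored positive for phospho-rpS6 Ser235/236 immunostaining by imaging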; also: potency is read from the fitted curve at half-maximal effect
Details: series mostly up to 38.3 µM
Method in brief: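 Cells were plated, dosed with compound after 24 hrs, and incubated another 24 hrs at 37 degree Celsius. Fixed cells were immunostained for phospho-rpS6 Ser235/236 and counterstained, and the normalized signal was scored as % active cells against rapamycin and DMSO controls.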

Row | Compound | outcome | Potency
7 | N[C@@H](Cc1c[nH]c2ccc(O)cc12)C(=O)O | inactive | 
8 | CCOC(=O)Nc1ccc(NCc2ccc(F)cc2)nc1N | inactive | 
9 | COc1cc2nc(N3CCN(C(=O)c4ccco4)CC3)nc(N)c2cc1OC | inactive | 
10 | CN1CCC(=C2c3ccccc3C=Cc3ccccc32)CC1 | inactive | 
11 | Nc1c2c(nc3ccccc13)CCCC2 | inactive | 
12 | Fc1ccc([C@@H]2CCNC[C@H]2COc2ccc3c(c2)OCO3)cc1 |  | 2.93 µM (active)
13 | O=C1c2c(O)ccc(O)c2C(=O)c2c(NCCNCCO)ccc(NCCNCCO)c21 | inactive | 
14 | CCC1(C)CC(=O)NC1=O (stereo not given) | inactive | 
15 | CC(C)NCC(O)COc1ccc(CCOCC2CC2)cc1 (stereo not given) | inactive | 
16 | CN(C)c1nc(N(C)C)nc(N(C)C)n1 | inactive | 
17 | NCCS(=O)(=O)O | inactive | 
18 | CN(C)CCC=C1c2ccccc2C=Cc2ccccc21 | inactive | 
19 | Cn1c(=O)c2c(ncn2C)n(C)c1=O | inactive | 
20 | CCC1(c2ccccc2)C(=O)NCNC1=O | inactive | 
21 | COc1ccc2[nH]cc(CCNC(C)=O)c2c1 | inactive | 
22 | CCCNCC(O)COc1ccccc1C(=O)CCc1ccccc1 (stereo not given) | inactive | 
23 | CN1CCC(=C2c3ccccc3CC(=O)c3sccc32)CC1 | inactive | 
24 | O=C(c1ccc(F)cc1)C1CCN(CCn2c(=O)[nH]c3ccccc3c2=O)CC1 | inactive | 
25 | CC[N+](CC)(CC)CCOc1cccc(OCC[N+](CC)(CC)CC)c1OCC[N+](CC)(CC)CC | inactive | 
26 | O=C1N(c2ccccc2)c2ccccc2C1(Cc1ccncc1)Cc1ccncc1 | inactive | 
27 | NC(=O)OCC(COC(N)=O)c1ccccc1 | inactive | 
28 | Nc1nc2c(ncn2COC(CO)CO)c(=O)[nH]1 | inactive | 
29 | CC(CCc1ccc(O)cc1)NCCc1ccc(O)c(O)c1 (stereo not given) | inactive | 
30 | COc1ccccc1N1CCN(CC(O)COc2cccc3ccccc23)CC1 (stereo not given) | inactive | 
31 | Cn1c(=O)c2[nH]cnc2n(C)c1=O | inactive | 
32 | NCCc1cnc[nH]1 | inactive | 
33 | COc1cc2nc(N3CCN(C(=O)C4COc5ccccc5O4)CC3)nc(N)c2cc1OC (stereo not given) | inactive | 
34 | CN(C)CCOC(c1ccccc1)c1ccccc1 | inactive | 
35 | NC12CC3CC(CC(C3)C1)C2 | inactive | 
36 | Cn1cnc2c1c(=O)[nH]c(=O)n2C | inactive | 

Experiment: High Content Imaging Cell-Based qHTS for Inhibitors of the mTORC1 Signaling Pathway in MEF Cells (AID 2667); also: potency is read from the fitted curve at half-maximal effect;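 as to activity change, negative = inhibition: Tsc2-/- p53-/- MEFs stably re-expressing wild-type Tsc2 exposed 24 h; plate controls were DMSO wells for no effect and rapamycin control wells for full effect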
Details: series mostly up to 38.3 µM; activity change, negative = inhibition: at the top concentration
Method in brief: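 Immunofluorescence for rpS6 phosphorylation in MEFs of Tsc2-/-, p53-/- background rescued with WT Tsc2. Compound exposure lasted 24 hrs. Inhibition was scored against rapamycin-treated control wells.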

Row | Compound | activity change, negative = inhibition [%] | Potency
37 | CCOC(=O)Nc1ccc(NCc2ccc(F)cc2)nc1N | -100 | 
38 | CN1CCC(=C2c3ccccc3C=Cc3ccccc32)CC1 | -1.74 | 
39 | Nc1c2c(nc3ccccc13)CCCC2 | -100 | 
40 | O=C1c2c(O)ccc(O)c2C(=O)c2c(NCCNCCO)ccc(NCCNCCO)c21 | -100 | 
41 | CCC1(C)CC(=O)NC1=O (stereo not given) | -100 | 
42 | CC(C)NCC(O)COc1ccc(CCOCC2CC2)cc1 (stereo not given) | -100 | 
43 | CN(C)c1nc(N(C)C)nc(N(C)C)n1 | -100 | 
44 | NCCS(=O)(=O)O | -100 | 
45 | Cn1c(=O)c2c(ncn2C)n(C)c1=O | -100 | 
46 | CCC1(c2ccccc2)C(=O)NCNC1=O | -100 | 
47 | COc1ccc2[nH]cc(CCNC(C)=O)c2c1 | -100 | 
48 | CCCNCC(O)COc1ccccc1C(=O)CCc1ccccc1 (stereo not given) |  | 16.5 µM (active)
49 | CN1CCC(=C2c3ccccc3CC(=O)c3sccc32)CC1 | -100 | 
50 | O=C(c1ccc(F)cc1)C1CCN(CCn2c(=O)[nH]c3ccccc3c2=O)CC1 | -100 | 
51 | CC[N+](CC)(CC)CCOc1cccc(OCC[N+](CC)(CC)CC)c1OCC[N+](CC)(CC)CC | -100 | 
52 | O=C1N(c2ccccc2)c2ccccc2C1(Cc1ccncc1)Cc1ccncc1 | -100 | 
53 | NC(=O)OCC(COC(N)=O)c1ccccc1 | -100 | 
54 | Nc1nc2c(ncn2COC(CO)CO)c(=O)[nH]1 | -100 | 
55 | CC(CCc1ccc(O)cc1)NCCc1ccc(O)c(O)c1 (stereo not given) | -100 | 
56 | Cn1c(=O)c2[nH]cnc2n(C)c1=O | -100 | 
57 | NCCc1cnc[nH]1 | -100 | 
58 | CN(C)CCOC(c1ccccc1)c1ccccc1 | -100 | 
59 | NC12CC3CC(CC(C3)C1)C2 | -100 | 
60 | Cn1cnc2c1c(=O)[nH]c(=O)n2C | -100 | 

Experiment: Cytometry Cell-Based qHTS for Inhibitors of the mTORC1 Signaling Pathway in MEF cells (AID 2668); also: potency is read from the fitted curve at half-maximal effect;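 as to activity change, negative = inhibition: Tsc2-/- p53-/- mouse embryonic fibroblasts stably re-expressing wild-type Tsc2; percent cells positive for phospho-rpS6 Ser235/236 relative to propidium iodide stain; plate controls were DMSO wells for no effect and 7.5 nM rapamycin control wells for full effect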
Details: mTORC1 pathway readout; series mostly up to 38.3 µM; activity change, negative = inhibition: at the top concentration
Method in brief: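 In MEFs grown in DMEM + 10% FBS, a 24 hrs compound exposure preceded imaging of phospho-rpS6 Ser235/236 by laser-scanning cytometry.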

Row | Compound | activity change, negative = inhibition [%] | Potency
61 | CCOC(=O)Nc1ccc(NCc2ccc(F)cc2)nc1N | -1.55 | 
62 | Nc1c2c(nc3ccccc13)CCCC2 | -2.33 | 
63 | CC(C)NCC(O)COc1ccc(CCOCC2CC2)cc1 (stereo not given) | -3.12 | 
64 | NCCS(=O)(=O)O | -1.5 | 
65 | CCC1(c2ccccc2)C(=O)NCNC1=O | 1.35 | 
66 | CC[N+](CC)(CC)CCOc1cccc(OCC[N+](CC)(CC)CC)c1OCC[N+](CC)(CC)CC | 5.14 | 
67 | CC(CCc1ccc(O)cc1)NCCc1ccc(O)c(O)c1 (stereo not given) | -5.65 | 
68 | NCCc1cnc[nH]1 | 2.29 | 
69 | COc1cc2nc(N3CCN(C(=O)C4COc5ccccc5O4)CC3)nc(N)c2cc1OC (stereo not given) |  | 11.7 µM (active)
70 | NC12CC3CC(CC(C3)C1)C2 | -29 | 
